Measured values taken from PubChem BioAssay (Tox21).
Inconclusive results are not listed. Activity calls are given as the source filed them. Unless noted, calls follow the shape of the dose curve; as a rule, active = well fitted curve in the direction sought with a large enough effect in the repeat runs; inconclusive = weak or mixed curves; inactive = no such curve, though single readings can be large; an effect the other way counts as inactive or inconclusive. Positions of bridges follow the written chain, without caps; N, C: chain ends. Non-standard residues stand in square brackets, D forms with d. Residues, ends and D or L forms follow the SMILES beside them. hArg = N=C(N)NCCCC[C@H](N)C(=O)O; Mpa = O=C(O)CCS

How the values were obtained:
[1] = qHTS assay for small molecule agonists of the p53 signaling pathway (AID 651631; calls by dose curve; also: nearly all actives have a fitted effect of over 15% in size)
Outline: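 HCT-116 p53RE-bla reporter line, 16 h compound treatment at 37 °C, then fluorescence after 2 h with B/G FRET substrate.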

[2] = qHTS assay for small molecules that induce genotoxicity in human embryonic kidney cells expressing luciferase-tagged ATAD5 (AID 651632); also: nearly all actives have a fitted effect of over 15% in size
Outline: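 ATAD5-luc HEK293T, 2,000 cells/well; cpd or DMSO pin-transferred; 16 hr, 37C/5% CO2; Amplite 30 min RT; luminescence.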

[3] = qHTS assay for small molecule agonists of the p53 signaling pathway - cell viability (AID 651633; calls by dose curve;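 also: p53RE-bla HCT reporter cells with a stable beta-lactamase p53 reporter; series mostly up to about 83 µM; nearly all actives have a fitted effect of over 30% in size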)
Outline: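 p53RE-bla cells, seeded at 4,000 per well and rested 5 h at 37 C/5% CO2, received compounds in DMSO for 16 h at 37 C. CellTiter-Glo was then added, and luminescence was read after 30 min at room temperature to gauge cytotoxicity.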

[4] = qHTS assay for small molecules that induce genotoxicity in human embryonic kidney cells expressing luciferase-tagged ATAD5 - cell viability (AID 651634; calls by dose curve; also: nearly all actives have a fitted effect of over 25% in size)
Outline: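 Fluorescence from CellTiter-Fluor, reporting protease activity within live cells, served as the viability read-out. HEK293T cells carrying luciferase-tagged ATAD5 had been treated with compound for 15.5 hr at 37C.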

[5] = qHTS assay for small molecule disruptors of the mitochondrial membrane potential - cell viability (AID 720634; calls by dose curve;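 also: human HepG2 liver cancer cells; series mostly up to about 83 µM; nearly all actives have a fitted effect of over 20% in size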)
Outline: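 Cells: HepG2, 2,000/well, attached overnight. Compound 1 hr, 37 C/5% CO2. +m-MPI dye, +CellTiter-Glo 30 min RT. Readout: luminescence (ATP).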

[6] = qHTS assay for small molecule disruptors of the mitochondrial membrane potential (AID 720635); also: potency is read from the fitted curve at half-maximal effect
Outline: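 HepG2 cells (2,000/well) attached overnight at 37C, then took compound for 1 hr at 37C, 5% CO2. Mito-MPS dye was added for 30 min; fluorescence was read at 490/535 nm (monomers) and 540/590 nm (aggregates).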

[7] = qHTS assay to test for compound auto fluorescence at 590 nm (red) in HepG2 cells (AID 720674)
Outline: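 Intrinsic compound fluorescence in the red window (Ex/Em 540/590 nm) is measured in attached HepG2 cells exposed for 1 hr, DMSO vehicle as baseline, benchmarked to Rose Bengal sodium.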

[8] = qHTS assay to test for compound auto fluorescence at 535 nm (green) in HepG2 cells (AID 720675)
[9] = qHTS assay to test for compound auto fluorescence at 460 nm (blue) in HEK293 cells (AID 720678)
Outline: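 After cell attachment (4-5 hr, 37C), compounds were pinned onto HEK293 monolayers in 10% dialyzed FBS medium. The blue channel (405/460 nm) was read following overnight culture. Equivalency was calculated against triamterene.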

[10] = qHTS assay to test for compound auto fluorescence at 590 nm (red) in HEK293 cells (AID 720679)
Outline: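 Plates of HEK293 cells (10% dialyzed FBS) are treated with 23 nL compound or DMSO vehicle after a 4-5 hr attachment period, incubated overnight at 37C, and read for red fluorescence at 540/590nm.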

Measured: Potency

C/C(CC(C)C)=N\O
inactive: all assays above

NC(=O)[C@@H]1CSSCCC(=O)N[C@@H](CCCCN=C(N)N)C(=O)NCC(=O)N[C@@H](CC(=O)O)C(=O)N[C@@H](Cc2c[nH]c3ccccc23)C(=O)N2CCC[C@H]2C(=O)N1 ([Mpa][hArg]GDWPC-NH2; disulfide 1-7)
inactive: all assays above

O=C(O)CCCCCC(=O)O
not listed: [10]
inactive: all other assays above

CCCc1ccc(O)cc1
active: [6] 54.5 µM
not listed: [10]
inactive: all other assays above

O=Cc1cc2ccccc2o1
not listed: [10]
inactive: all other assays above

CC1(C)Cc2cccc(N)c2O1
inactive: all assays above
